# Only some compounds are listed: those with a hit (about 9.5% of all), similar ones and a draw of the others.
# Pf growth 48h: inhibits P. falciparum growth in the first generation, 48 h; P. falciparum luciferase growth in erythrocytes, 48 h; Potency, µM (doses to about 28.7 µM), for the others: at the highest dose activity change, negative = inhibition, most hits filed as inhibitors; 310,000 compounds, 5.9% hits; AID 504832; active = well fitted inhibition curve with a large enough effect; inconclusive = small, poorly fitted or top-dose-only effect, or another doubt; inactive = no such curve, though single readings can be large or run the other way; also: % is scaled to controls: 0 for no effect and ±100 for the full control effect
#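 Here the parasites carry a stable luciferase gene and grow inside erythrocytes in Albumax-based RPMI medium with compound for one erythrocytic cycle. Activity is scored as loss of luminescent signal.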
# SARS PLP yeast: inhibitors of SARS-CoV papain-like protease in yeast; S. cerevisiae expressing SARS-CoV PLpro, growth rescue; Potency, µM (doses to about 32.9 µM), for the others: top-dose activity, positive = growth rescue, usual class: activators; 330,000 compounds, 0.19% hits; AID 485353; also: 0% is about no effect; nearly all actives have a fitted effect of over 55% in size
# NS1 function inh: influenza NS1 inhibition | Potency, µM (top dose mostly 46.1 µM), for inactives: top-dose activity, positive = more growth | AID 2326 | 270,000 compounds, 0.4% hits; also: actives are rising curves; nearly all actives have a fitted effect of over 50% in size
#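 Read-out: OD600 growth recovery of NS1-expressing budding yeast. Cells grown overnight at 30C in -URA glucose medium, washed, resuspended and diluted 1:100 in 2% galactose assay medium, pH 6.0. Same strain lacking NS1 served as positive control.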
# Pf growth 96h: P. falciparum growth inhibition at 96 hour, primary screen for plastid delayed-death inhibitors | Potency, µM (top dose mostly 28.7 µM), for inactives: at the highest dose activity change, negative = inhibition, usual class: inhibitors | P. falciparum luciferase reporter growth, 96 h | 320,000 compounds, 6.9% hits | AID 504834; active = well fitted inhibition curve with a large enough effect; inconclusive = small, poorly fitted or top-dose-only effect, or another doubt; inactive = no such curve, though single readings can be large or run the other way; also: % is scaled to controls: 0 for no effect and ±100 for the full control effect
#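 Two parasite generations (96 h, 37 C, 5% CO2) of compound exposure in infected erythrocytes (0.05% parasitemia, 2% hematocrit). Luciferase-reporter P. falciparum; decreased luminescence indicates inhibited growth, aimed at apicoplast-acting delayed death.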
# RE007 growth inh: less growth of the S. pombe RE007 Vpr strain; S. pombe RE007 Vpr strain, BacTiter-Glo ATP luminescence, 24 h; Potency, µM (titrated, usually from 92.2 µM), for the others: at the highest dose activity change, negative = less growth, usual class: inhibitors; 360,000 compounds, 0.21% hits; AID 651644; active = well fitted falling curve with a large enough effect; inconclusive = small, poorly fitted or top-dose-only effect; inactive = no such curve, though single readings can be large or run the other way; also: % is scaled to controls: 0 for no effect and ±100 for the full control effect; nearly all actives have a fitted effect of over 50% in size
#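 Fission yeast RE007 carrying one integrated HIV-1 vpr copy, seeded at OD 0.01 in PMG+AL medium with 23 nL pinned compound. Grown 24 h at 30 degrees; viability read by BacTiter-Glo luminescence after 5 min.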
# An asterisk follows results filed as active; ? = inconclusive; · = no result shown; [ ] = dose if it differs, or a comment. Unless noted, calls follow the shape of the full dose curve. Potency is read from the fitted curve at half-maximal effect.
SMILES,Pf growth 48h,SARS PLP yeast,NS1 function inh,Pf growth 96h,RE007 growth inh
CC1CC(C)CN(S(=O)(=O)c2ccc(NC(=O)C3CSC4(C)CCC(=O)N34)cc2)C1 (stereo unspecified),?,-5.6%,·,9.28µM*,-11.5%
COCCCn1c(O)c(/C=C2\N=C(C#N)C(=Nc3ccc(C)cc3)O2)sc1=S,?,-1.2%,4.0%,-7.9%,-4.6%
O=C(Nc1ccncc1)Nc1ccc(Cl)cc1,5.22µM*,-2.5%,-16.6%,27.6%,-14.2%
Cc1ccc(NC(=O)N2CCCCCC2)cc1C,65.3%,3.8%,7.3%,37.0%,3.7%
Cc1cc(C)cc(NC(=O)/C=C/c2ccc([N+](=O)[O-])s2)c1,?,5.4%,-2.2%,?,-8.0%
COc1ccccc1NC(=O)COc1ccc(Br)cc1CNC1CCCC1,11.7µM*,0.8%,5.4%,7.2%,-26.5%
O=C1CC(N2CCN(c3ccc(F)cc3)CC2)C(=O)N1c1ccc(F)cc1 (stereo unspecified),-6.5%,-12.6%,8.1%,?,-2.1%
O=C(CN(c1ccc2c(c1)OCCO2)S(=O)(=O)c1ccccc1)NCc1ccc(Cl)cc1,-25.7%,2.7%,26.4%,11.7µM*,6.3%
CCCN1CCc2c(sc3nc(SCC)n(-c4ccc(OC)cc4)c(=O)c23)C1,5.86µM*,0.0%,-5.9%,0.586µM*,-6.4%
COc1ccc(CC(=O)OCC(=O)Nc2c(C)n(C)n(-c3ccccc3)c2=O)cc1OC,-17.4%,5.1%,·,30.5%,-11.8%
Cc1ccc(O)c(CNCCNCc2cc(C)ccc2O)c1,7.38µM*,0.8%,·,2.62µM*,-20.5%
CCN(CC)S(=O)(=O)c1cccc(-c2nnc(SCC(N)=O)n2C)c1,-3.3%,-1.0%,·,?,17.6%
Cc1cccc(C(=O)O/N=C/c2c(N3CCOCC3)n(C)c3ccccc23)c1,6.57µM*,-26.8%,-213.3%,1.85µM*,·
Cc1nc(SCc2ccc(Cl)cc2)ncc1C(=O)O,12.3%,-3.9%,·,?,3.4%
COC(=O)c1sccc1NC(=O)c1ccc(C(C)C)cc1,13.7%,-11.3%,-14.6%,10.4µM*,2.0%
Cc1cccc(Cn2c(N3CCN(C)CC3)nc3c2c(=O)[nH]c(=O)n3C)c1,14.7%,1.4%,16.4%,?,3.4%
NNc1nncn1N,·,·,-3.5%,·,·
COc1ccc(CC(NC(C)=O)C(=O)NC2CCN(C(=O)Nc3ccccc3Cl)CC2)cc1OC (stereo unspecified),·,1.9%,-5.0%,83.2%,-4.1%
Cc1ccc(CNC(=O)CCC(=O)N2CC(C)Oc3ccccc32)cc1 (stereo unspecified),4.3%,-3.0%,11.2%,64.4%,12.4%
Cc1cc(C(=O)CCC(=O)N(C)CC2COc3ccccc3O2)c(C)s1 (stereo unspecified),·,·,·,·,-14.6%
COc1ccccc1N1CCN(CCCCNC(=O)c2ccc3ccccc3c2)CC1,?,·,4.5%,4.15µM*,-3.1%[18.4 µM]
Cc1sc(N/N=C/c2cccnc2)nc1-c1ccccc1,9.28µM*,4.6%,10.9%,?,2.1%
COc1cc(S(=O)(=O)NCc2ccccn2)c(OC)cc1Cl,-22.9%,18.5%,4.4%,9.28µM*,-1.6%
Cc1cccc(N(C(=O)Cn2nnc3ccccc32)C(C(=O)NC(C)(C)C)c2ccsc2)c1 (stereo unspecified),10.4µM*,6.0%,4.0%,3.29µM*,8.7%
O=C(CCC(=O)N1CCCCC1)Nc1ccc(Cl)c(Cl)c1,12.9%,-5.3%,-5.3%,11.7µM*,13.9%
SMILES,Pf growth 48h,SARS PLP yeast,NS1 function inh,Pf growth 96h,RE007 growth inh
CC(=O)Oc1ccc(C(=O)Nc2ccccc2NC(=O)c2ccc(OC(C)=O)cc2)cc1,-9.4%[0.00184 µM],2.0%,4.2%,?,-3.6%
CCc1nc2ccc(C(=O)N3CCCCC3)cn2c1N(C)CCCc1ccccc1,·,·,·,·,-5.6%
CCc1ccc(OCC(=O)Nc2ccc3oc(=O)ccc3c2)cc1,17.8%,-2.2%,-2.6%,16.9%,-1.6%
COc1ccc(CC2(CO)CCN(CC3=CC[C@H]4C[C@@H]3C4(C)C)CC2)cc1,7.38µM*,0.6%,-1.4%,13.6%,-3.6%
O=C(O)c1c(Cl)c(Cl)c(Cl)c(Cl)c1C(=O)Nc1ccc2cn[nH]c2c1,·,·,-5.5%,·,·
Cc1cc(C)nc(NC(=NCCc2c[nH]c3ccccc23)NC(=O)Nc2cccc([N+](=O)[O-])c2)n1,3.29µM*,-12.2%,11.3%,57.9%,26.2%
Nc1cc(N)nc(SCc2ccccc2Cl)n1,·,·,·,·,3.1%

# Source: PubChem BioAssay (National Center for Advancing Translational Sciences (NCATS))
